The whole screen tested about 350,000 compounds, of which about 31,000 (8.9%) were called active. Not shown: some 15% with an inconclusive outcome. This excerpt belongs to a sample that is enriched for actives. Unmarked numbers belong to inactive results. Calls follow the shape of the dose curve; as a rule, active = well fitted inhibition curve with a large enough effect; inconclusive = small, poorly fitted or top-dose-only effect; inactive = no such curve, though single readings can be large or run the other way.
% is scaled to controls: 0 for no effect and ±100 for the full control effect; potency is read from the fitted curve at half-maximal effect.

The target in this test is Histone-lysine N-methyltransferase EHMT2 (Homo sapiens) (UniProt Q96KQ7). Description: qHTS Assay for Inhibitors of Histone Lysine Methyltransferase G9a. Also: nearly all actives have a fitted effect of over 75% in size. Conditions: G9a H3K9 monomethylation, AlphaScreen, 2 h; series mostly up to 59 µM; activity, negative = inhibition: at the top concentration. Summed up: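 Quantitative HTS format: methyltransferase activity on a biotin-tagged H3K9 peptide is measured by AlphaScreen, using a rabbit anti-monomethyl-H3K9 antibody with streptavidin donor and anti-IgG acceptor beads. Final levels are 20 nM enzyme, 500 nM peptide, 20 uM SAM; 2 h RT.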
Chain of Histone-lysine N-methyltransferase EHMT2 (Homo sapiens) (Q96KQ7 913-1193 limits assumed): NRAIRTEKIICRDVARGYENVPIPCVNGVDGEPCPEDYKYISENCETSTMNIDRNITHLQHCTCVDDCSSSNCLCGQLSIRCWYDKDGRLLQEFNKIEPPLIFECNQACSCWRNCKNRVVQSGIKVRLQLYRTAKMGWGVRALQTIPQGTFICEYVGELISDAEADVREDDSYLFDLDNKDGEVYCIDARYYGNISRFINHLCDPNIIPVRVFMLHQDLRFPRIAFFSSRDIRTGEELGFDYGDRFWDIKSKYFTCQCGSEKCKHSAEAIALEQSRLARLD
On to `COc1ccc(-c2nn(CC(=O)Nc3ccccc3F)c3c2cnc2ccc(F)cc23)cc1`, for which the “activity, negative = inhibition” value is 6.33%.

As to `CCOC(=O)c1cccc(NC(=O)Cn2cnc3nc4c(cc3c2=O)CCCC4)c1`, the “activity, negative = inhibition” value is 7.81%. The same measure, in the same setting: under `CC(C)C(=O)Nc1cccc(C(=O)Nc2ccc3c(c2)OCO3)c1` stands -5.76% [at 102 µM].

As to `COc1ccc(OCCNC(=O)c2cc(C3CC3)nc3c2cnn3C(C)C)cc1`, the “activity, negative = inhibition” value was -3.26%. Take `CC(=O)c1cccc(NC(=O)c2cc(C)nn2-c2ccccc2)c1`: the “activity, negative = inhibition” value is 2.43% [at 102 µM]. Still for that read-out and setting: next, `O=C(c1ccc(OC2CCN(Cc3ccccn3)CC2)cc1)N1CCCCCC1`: 8.07% [at 102 µM]; `Cc1cccn2c(=O)nc(SCC(=O)NCc3ccccc3Cl)nc12`: -27.8% [at 102 µM]; `Cc1nn(-c2ccc(F)cc2)c(-n2cccc2)c1C(=O)N1CCN(c2ccccc2)CC1`: -34.6%.

For `COc1ccc(C(=O)NCC2CCCCC2)cc1S(=O)(=O)N1CCCC1`, the activity, negative = inhibition is -36.7% [at 12.7 µM]. Still for that read-out and setting: under `CCOc1ncccc1C(=O)Nc1ccc(S(=O)(=O)Nc2nc(C)cc(C)n2)cc1` stands 108% [at 12.7 µM]; under `Cc1noc(/C=C/c2ccco2)c1S(=O)(=O)N1CCC(C(=O)Nc2ccc(Cl)cn2)CC1`, -13.2%. On the same count and under the same terms, under `Cc1cccc(NC(=O)C2CCN(S(=O)(=O)c3c(C)noc3/C=C/c3ccco3)CC2)c1` stands -51.3%. On to `Cc1ccc(C(=O)N/C(=C/c2ccco2)C(=O)NCCc2c[nH]c3ccccc23)cc1C`, for which the “activity, negative = inhibition” value was -22.3%.

Take `CC(=O)NC(Cc1c[nH]c2ccccc12)C(=O)O` (stereo unspecified): the “activity, negative = inhibition” value is 19.7%. The same measure, in the same setting: under `COc1ccccc1Cc1nc2ccccc2nc1SCC(=O)N1CCCc2ccccc21` stands -10.3%. `O=C(CSCc1ccccc1)Nc1ccccc1`: the activity, negative = inhibition is 2.25% [at 2.33 µM]. Take `Cc1ccc(NC(=O)CN(C)C(=O)COC(=O)C(C)(C)Oc2ccc(Cl)cc2)cc1`: the “activity, negative = inhibition” value is 20.6% [at 102 µM]. Consider `CCCCCC(=O)NC(=S)NNC(=O)c1ccc([N+](=O)[O-])cc1`, for which the Potency was 8.91 µM (active). On to `Cc1ccc(-c2csc(NC3OC(=O)c4ccccc43)n2)cc1` (stereo unspecified), for which the activity, negative = inhibition is -11.2% [at 102 µM]. Still for that read-out and setting: next, `COc1ccc(CCNC(=O)c2cc3cccc4c3n2CC(C)S4)c(OC)c1OC` (stereo unspecified): -4.92%. On to `Cn1c(=O)c(=O)n(C)c2cc(S(=O)(=O)NCCc3ccccc3)ccc21`, for which the activity, negative = inhibition was 29.1% [at 0.501 µM].

In the case of `Cc1nnc(SCC(=O)NCc2ccccc2)s1`, the Potency entry is “inactive”. Turning to `CCOc1ccc(N2C(=O)/C(=C/c3ccc(C)o3)N(C)C2=S)cc1`, the Potency was 3.55 µM (active).

Regarding `O=C(Nc1cccc2cccnc12)c1cccc(Cl)c1`, the “activity, negative = inhibition” value was 279% [at 102 µM]. With `COc1ccc(N2CCN(C3CCCCC3NS(=O)(=O)c3ccccc3)CC2)cc1` (stereo unspecified), the Potency is 22.4 µM (active). As for `Cc1cccc(NC(=O)N2CCN(C)c3ncccc32)c1C`, the “activity, negative = inhibition” value is -30.4%. As for `O=C(CSc1cccc[n+]1[O-])c1ccc(Cl)cc1`, the Potency was 4.47 µM (active). `COc1cccc(OCCCN2CCCCCC2)c1`: the Potency was 11.2 µM (active). For `Cc1nc2cc(C(F)(F)F)ccc2n1CCNc1nc(-c2cc(Cl)c(N)c(Cl)c2)cs1`, the Potency is 39.8 µM (active). On to `COc1ccc(OCC(=O)NCCS(=O)(=O)N2CCN(c3ccc(F)cc3)CC2)cc1`, for which the “activity, negative = inhibition” value was 17.9%. Take `O=C(NCCc1c[nH]c2ccccc12)C(=O)NCC1CCCO1` (stereo unspecified): the “activity, negative = inhibition” value was 2.09% [at 102 µM]. Still for that read-out and setting: next, `O=C(COC(=O)c1ccccc1)c1ccc2c(c1)OCCO2`: 23.8% [at 102 µM]. Same read-out and setting: next, `COc1ccc(Cc2nc3ccc(C(=O)NCc4ccccc4C)cc3o2)cc1`: -3.49%.

As to `Cc1cccc(Cn2c(CN3CCC(C(=O)NCc4ccccc4Cl)CC3)cc3ccccc32)c1`, the “activity, negative = inhibition” value is -2.03%. On the same count and under the same terms, under `CCCN(CCC)CCNC(=O)Cn1cnc2sc(C)c(S(=O)(=O)N3CCC(C)CC3)c2c1=O` stands 2.22%. Take `CCOc1ccc(N(C(=O)c2snc(C(N)=O)c2N)C(C(=O)NCC2CCCO2)c2c[nH]c3ccccc23)cc1` (stereo unspecified): the Potency is 39.8 µM (active).

Regarding `COc1cc(Nc2nc3ccc(Cl)cc3n3cnnc23)cc(OC)c1OC`, the activity, negative = inhibition is 98.3% [at 102 µM]. On to `CC(C)CC(=O)NC(=S)NNC(=O)c1cccc([N+](=O)[O-])c1`, for which the Potency was 22.4 µM (active). Regarding `CC(=O)Nc1ccc(NC(=O)CCCc2nc(-c3ccc(C(C)(C)C)cc3)no2)cc1`, the “activity, negative = inhibition” value is -1.05%. Same read-out and setting: under `CCc1ccc(NC(=O)Cn2nnc(C(=O)NCc3ccc(OC)cc3)c2N)cc1` stands 46.9% [at 102 µM]; under `CCOC(=O)c1c(-c2ccccc2)oc2ccc(OCC(N)=O)cc12`, 6.55%; under `CC(=O)c1c(C)n(-c2ccc(C)cc2)c2ccc(O)cc12`, 8.12% [at 102 µM].

On to `COc1cccc(-n2c(=S)sc3c(=O)n(-c4ccccc4C)c(SCC(=O)O)nc32)c1`, for which the “activity, negative = inhibition” value was -17% [at 102 µM].

Take `COc1ccc(CSc2nc(N3CCOCC3)c3c(c2C#N)CC(C)(C)OC3)cc1`: the “activity, negative = inhibition” value is 4.28%. Same read-out and setting: under `CC(C)c1nc(N2CCOCC2)c(C#N)c2c1COC(C)(C)C2` stands 5.75%. `CN(C(=O)c1ccccn1)c1nnc(-c2ccccn2)s1`: the Potency is 70.8 µM (active).

Values taken from PubChem BioAssay AID504332 (National Center for Advancing Translational Sciences (NCATS), 2011).
